# Test results reported in the supplement of paper PMC7724964.
# Assays:
# Experiment in all cases: phage ELISA signal ratio (GST-PRM binding over GST background); higher = stronger binding of peptide-phage to the PRM
# [1] = molecular target: T1, FRS3 12-117 IRS (domain begin residue: 12, domain end residue: 117), O43559
# T1 chain: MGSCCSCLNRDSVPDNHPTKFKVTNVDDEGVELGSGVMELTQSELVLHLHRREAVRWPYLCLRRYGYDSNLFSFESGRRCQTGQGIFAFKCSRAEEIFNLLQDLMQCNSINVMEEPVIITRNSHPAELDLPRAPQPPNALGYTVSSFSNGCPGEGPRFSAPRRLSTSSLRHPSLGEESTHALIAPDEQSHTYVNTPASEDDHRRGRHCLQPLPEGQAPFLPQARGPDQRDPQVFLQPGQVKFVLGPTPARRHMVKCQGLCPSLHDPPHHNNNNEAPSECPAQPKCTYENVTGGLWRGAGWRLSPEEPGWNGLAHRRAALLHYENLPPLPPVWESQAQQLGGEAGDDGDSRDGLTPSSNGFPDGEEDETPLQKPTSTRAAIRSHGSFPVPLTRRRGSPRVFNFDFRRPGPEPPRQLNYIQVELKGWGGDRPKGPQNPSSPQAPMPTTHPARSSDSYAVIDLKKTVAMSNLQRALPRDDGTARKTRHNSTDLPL
# Outline: (§1)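 Each value is the phage ELISA signal on the glutathione S-transferase (GST)-domain fusion divided by the signal on GST alone. Human peptide recognition domains were expressed in 96-well plates, fused to the C-terminus of GST, and selected against an M13 phage library carrying randomized, cysteine-free, glycine-flanked hexadecapeptides on the gene-8 major coat protein. After five selection rounds, approximately 48 individual clones from rounds 4 and 5 were tested by phage ELISA, and positive clones were sequenced.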
# [2] = molecular target: GGA3 579-723 Alpha_adaptinC2 (domain begin residue: 579, domain end residue: 723)
# Outline: as §1
# [3] = molecular target: T2, GGA1 1-157 VHS (domain begin residue: 1, domain end residue: 157), Q9UJY5
# T2 chain: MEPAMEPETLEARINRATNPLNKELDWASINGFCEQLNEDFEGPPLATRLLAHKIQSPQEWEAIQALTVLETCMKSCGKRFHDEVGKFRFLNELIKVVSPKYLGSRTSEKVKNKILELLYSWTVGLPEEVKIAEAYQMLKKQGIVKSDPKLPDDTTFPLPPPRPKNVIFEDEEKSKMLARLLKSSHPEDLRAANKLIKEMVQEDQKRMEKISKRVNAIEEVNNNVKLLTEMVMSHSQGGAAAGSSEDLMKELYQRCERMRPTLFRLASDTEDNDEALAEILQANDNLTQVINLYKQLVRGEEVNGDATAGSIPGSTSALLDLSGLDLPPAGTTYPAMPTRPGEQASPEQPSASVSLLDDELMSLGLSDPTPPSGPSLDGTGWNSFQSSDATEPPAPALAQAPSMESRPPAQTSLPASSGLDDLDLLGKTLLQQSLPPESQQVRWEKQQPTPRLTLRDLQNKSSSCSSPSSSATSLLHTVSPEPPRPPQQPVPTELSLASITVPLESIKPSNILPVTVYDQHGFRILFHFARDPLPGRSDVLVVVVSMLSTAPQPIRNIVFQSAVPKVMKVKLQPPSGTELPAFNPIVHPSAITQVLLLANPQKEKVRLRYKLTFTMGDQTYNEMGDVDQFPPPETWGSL
# Outline: as §1
# [4] = molecular target: T3, GIGYF1 448-540 GYF (domain begin residue: 448, domain end residue: 540), O75420
# T3 chain: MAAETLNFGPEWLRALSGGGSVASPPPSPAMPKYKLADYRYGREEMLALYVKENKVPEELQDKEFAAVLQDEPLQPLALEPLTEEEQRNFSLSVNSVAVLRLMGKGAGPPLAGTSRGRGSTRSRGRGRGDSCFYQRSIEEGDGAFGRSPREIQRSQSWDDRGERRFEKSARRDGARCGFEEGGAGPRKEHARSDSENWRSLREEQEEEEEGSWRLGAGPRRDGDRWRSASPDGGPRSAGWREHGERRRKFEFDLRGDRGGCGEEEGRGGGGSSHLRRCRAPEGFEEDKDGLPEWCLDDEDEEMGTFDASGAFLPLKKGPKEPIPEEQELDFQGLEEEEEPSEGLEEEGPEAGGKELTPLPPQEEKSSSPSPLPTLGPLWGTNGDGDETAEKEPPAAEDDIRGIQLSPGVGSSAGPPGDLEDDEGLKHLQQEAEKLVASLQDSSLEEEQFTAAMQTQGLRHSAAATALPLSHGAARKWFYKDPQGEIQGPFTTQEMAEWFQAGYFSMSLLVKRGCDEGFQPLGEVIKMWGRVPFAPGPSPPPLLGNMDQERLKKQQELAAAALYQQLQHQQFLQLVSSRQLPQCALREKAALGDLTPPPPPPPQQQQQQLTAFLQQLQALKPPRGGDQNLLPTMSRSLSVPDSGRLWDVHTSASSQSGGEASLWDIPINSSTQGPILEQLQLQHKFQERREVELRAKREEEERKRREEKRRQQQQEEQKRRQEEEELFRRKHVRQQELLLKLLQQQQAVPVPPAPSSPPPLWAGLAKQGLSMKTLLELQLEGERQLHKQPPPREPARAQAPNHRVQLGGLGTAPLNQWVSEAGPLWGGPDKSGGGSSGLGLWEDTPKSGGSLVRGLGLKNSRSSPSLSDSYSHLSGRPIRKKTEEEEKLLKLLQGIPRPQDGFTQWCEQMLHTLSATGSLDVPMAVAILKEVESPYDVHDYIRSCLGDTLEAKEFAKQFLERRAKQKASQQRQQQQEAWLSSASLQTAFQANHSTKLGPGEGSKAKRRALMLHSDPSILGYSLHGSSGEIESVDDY
# Outline: as §1
# [5] = molecular target: GGA3 1-153 VHS (domain begin residue: 1, domain end residue: 153)
# Outline: as §1
# [6] = molecular target: T4, GIGYF2 507-602 GYF (domain begin residue: 507, domain end residue: 602), Q6Y7W6
# T4 chain: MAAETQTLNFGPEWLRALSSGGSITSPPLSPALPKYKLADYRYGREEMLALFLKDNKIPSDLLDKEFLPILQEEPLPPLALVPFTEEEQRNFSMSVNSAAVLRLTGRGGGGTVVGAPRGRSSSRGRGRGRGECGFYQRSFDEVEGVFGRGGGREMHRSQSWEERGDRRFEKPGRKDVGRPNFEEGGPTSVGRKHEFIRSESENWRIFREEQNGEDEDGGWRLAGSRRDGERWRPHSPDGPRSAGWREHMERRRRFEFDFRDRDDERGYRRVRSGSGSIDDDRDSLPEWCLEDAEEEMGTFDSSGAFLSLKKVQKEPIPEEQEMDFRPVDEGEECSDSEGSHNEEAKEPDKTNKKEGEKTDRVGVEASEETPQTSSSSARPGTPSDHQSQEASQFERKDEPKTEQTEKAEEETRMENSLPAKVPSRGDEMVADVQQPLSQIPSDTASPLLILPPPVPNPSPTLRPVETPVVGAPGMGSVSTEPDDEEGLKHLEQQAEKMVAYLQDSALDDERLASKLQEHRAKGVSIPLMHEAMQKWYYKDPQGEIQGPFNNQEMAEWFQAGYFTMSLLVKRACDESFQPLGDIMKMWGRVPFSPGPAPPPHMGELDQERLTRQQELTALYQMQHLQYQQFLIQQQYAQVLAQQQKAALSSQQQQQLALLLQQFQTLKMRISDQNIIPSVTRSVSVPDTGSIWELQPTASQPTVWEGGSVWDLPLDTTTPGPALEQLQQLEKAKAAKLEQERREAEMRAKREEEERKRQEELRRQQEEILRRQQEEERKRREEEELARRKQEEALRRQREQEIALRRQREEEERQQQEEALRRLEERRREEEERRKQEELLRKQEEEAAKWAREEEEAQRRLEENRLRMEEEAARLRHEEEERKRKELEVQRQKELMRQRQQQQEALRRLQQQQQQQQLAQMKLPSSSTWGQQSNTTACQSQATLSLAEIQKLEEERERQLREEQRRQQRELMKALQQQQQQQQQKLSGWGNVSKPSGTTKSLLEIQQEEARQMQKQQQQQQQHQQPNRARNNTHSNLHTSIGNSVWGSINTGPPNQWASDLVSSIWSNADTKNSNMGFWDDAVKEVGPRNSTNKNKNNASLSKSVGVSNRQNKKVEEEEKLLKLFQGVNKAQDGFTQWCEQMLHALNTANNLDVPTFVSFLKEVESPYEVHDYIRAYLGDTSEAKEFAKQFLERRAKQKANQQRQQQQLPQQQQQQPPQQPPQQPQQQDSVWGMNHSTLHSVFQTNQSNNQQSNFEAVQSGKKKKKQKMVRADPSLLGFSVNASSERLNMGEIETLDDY
# Outline: as §1
# [7] = molecular target: T5, FKBP3 109-224 FKBP_C (domain begin residue: 109, domain end residue: 224), Q00688
# T5 chain: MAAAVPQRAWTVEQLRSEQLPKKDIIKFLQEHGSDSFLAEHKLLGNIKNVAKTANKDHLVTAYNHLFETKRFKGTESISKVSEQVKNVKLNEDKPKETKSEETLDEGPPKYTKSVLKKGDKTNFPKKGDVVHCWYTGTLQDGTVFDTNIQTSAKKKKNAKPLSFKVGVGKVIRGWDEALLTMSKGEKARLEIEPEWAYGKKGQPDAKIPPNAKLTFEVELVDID
# Outline: as §1
# [8] = molecular target: T6, SPRED2 1-124 WH1 (domain begin residue: 1, domain end residue: 124), Q7Z698
# T6 chain: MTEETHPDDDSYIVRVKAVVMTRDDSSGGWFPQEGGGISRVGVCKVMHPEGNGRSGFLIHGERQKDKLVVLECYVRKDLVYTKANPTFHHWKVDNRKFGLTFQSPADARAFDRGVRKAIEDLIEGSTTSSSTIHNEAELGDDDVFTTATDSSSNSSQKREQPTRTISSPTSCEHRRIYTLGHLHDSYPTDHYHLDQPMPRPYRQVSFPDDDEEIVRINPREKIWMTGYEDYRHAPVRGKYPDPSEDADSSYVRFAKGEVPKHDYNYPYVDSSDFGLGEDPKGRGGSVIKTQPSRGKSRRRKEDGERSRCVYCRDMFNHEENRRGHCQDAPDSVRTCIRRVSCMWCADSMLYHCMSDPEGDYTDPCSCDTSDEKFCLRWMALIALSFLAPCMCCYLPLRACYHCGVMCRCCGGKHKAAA
# Outline: as §1
binder,measurement,setting,value
SRWVQIMHNGEETDSY,phage ELISA signal ratio,[1],16.9
DTWMWGGYVSHTVQPY,phage ELISA signal ratio,[2],23.1
DEILLHLPWAAMHWEG,phage ELISA signal ratio,[3],22.3
GPPGFHQHADVMRYEM,phage ELISA signal ratio,[4],20.9
TIDTPPGFPTSQHEGM,phage ELISA signal ratio,[4],16.8
SDVPPWWYHEPITGPM,phage ELISA signal ratio,[5],17.8
AWGKYQSWEPQEWPAT,phage ELISA signal ratio,[2],13.4
DWSQWQTAAMEEMITW,phage ELISA signal ratio,[2],18.5
HVEQWWTTESWPNWYT,phage ELISA signal ratio,[5],15.3
NMFMPPGFAPQQVQMH,phage ELISA signal ratio,[6],13.9
RFPPGMMQQLPQYADS,phage ELISA signal ratio,[6],29.9
EEWKPHPEEGMGVFLV,phage ELISA signal ratio,[7],13
EVWWQGPEEDWMQTYL,phage ELISA signal ratio,[5],11.9
VGQGVFLDWKPGRDVN,phage ELISA signal ratio,[7],17.5
same,phage ELISA signal ratio,[1],10.6
QAWDWGIYIDDWAQPL,phage ELISA signal ratio,[5],10.6
ASQWEWDDWLYIHSQT,phage ELISA signal ratio,[2],7.22
SFTWDSFESYVEPWKY,phage ELISA signal ratio,[2],9.04
HLDQPPWWTLQEWASH,phage ELISA signal ratio,[5],12.2
PDTELIDVHQWRTSQW,phage ELISA signal ratio,[5],22.1
SAPPGYQTGLLMAEYR,phage ELISA signal ratio,[4],7.85
same,phage ELISA signal ratio,[8],3.46
QHLWHWEDTDYYEWSE,phage ELISA signal ratio,[5],20.1
VDEWSVMKYPVEQKWV,phage ELISA signal ratio,[5],21.6
EGMGPPGFWVGSDLRG,phage ELISA signal ratio,[6],14.7
WDIDMWDLQEWMMIQS,phage ELISA signal ratio,[3],13.9
SEVHPPGFAQEHHIMQ,phage ELISA signal ratio,[6],23.9
PQGTWFTIIQEPSQHD,phage ELISA signal ratio,[1],5.78
PQIQWYMDDILLVPTI,phage ELISA signal ratio,[3],15.5
